The structures appear in SMILES notation. Hit rate of the full screen: of about 340,000 compounds, about 2,100 (0.62%) were called active.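 How the source made its calls: active means first-screen hits whose inhibition reached a set limit at any dose in the follow-up dose series; inconclusive means inhibition above the set first-screen limit but never retested; inactive means the rest.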 Not all results are given here. Results with a measured potency or affinity are listed apart.

The test deals with Rac GTPase-activating protein 1 (Homo sapiens) (UniProt Q9H0H5). The experiment in a line: blockers of MgcRacGAP-driven Rac1 GTP hydrolysis – biochemical, ADP Hunter fluorescence, primary and confirmatory, confirmation (AID 624330).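 Further: fluorescence reports GDP produced by GAP-driven GTP hydrolysis.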 The conditions noted are these: MgcRacGAP-stimulated Rac1 GTP hydrolysis, at 30 µM, stronger effect = higher value, GST-tagged Rac1 F28L mutant substrate.
Sequence of Rac GTPase-activating protein 1 (Homo sapiens) (Q9H0H5 whole entry, looked up): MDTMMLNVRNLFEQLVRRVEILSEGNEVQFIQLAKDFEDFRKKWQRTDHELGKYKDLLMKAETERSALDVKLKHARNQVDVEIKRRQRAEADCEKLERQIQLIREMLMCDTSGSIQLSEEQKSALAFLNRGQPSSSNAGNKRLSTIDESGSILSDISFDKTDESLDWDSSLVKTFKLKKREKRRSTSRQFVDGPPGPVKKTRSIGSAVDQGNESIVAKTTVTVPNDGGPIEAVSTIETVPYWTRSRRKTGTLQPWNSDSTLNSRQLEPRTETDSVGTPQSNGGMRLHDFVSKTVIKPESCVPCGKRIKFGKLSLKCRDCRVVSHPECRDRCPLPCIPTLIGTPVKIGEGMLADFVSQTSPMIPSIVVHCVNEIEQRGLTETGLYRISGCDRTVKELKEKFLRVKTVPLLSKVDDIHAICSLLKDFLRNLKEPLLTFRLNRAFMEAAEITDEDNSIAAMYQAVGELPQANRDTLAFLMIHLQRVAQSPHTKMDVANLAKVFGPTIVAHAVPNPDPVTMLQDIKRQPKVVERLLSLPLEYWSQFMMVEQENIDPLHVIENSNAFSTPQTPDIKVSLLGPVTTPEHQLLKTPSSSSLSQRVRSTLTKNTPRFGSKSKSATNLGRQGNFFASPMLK
On to `O=C1OC(COc2ccc(Br)cc2)CN1c1ccccc1` (configuration not stated), for which the inhibition is 0.77% (inactive).

Consider `Cc1ccc(OCc2nnc(SC(C)C(=O)O)n2Cc2ccccc2)cc1` (configuration not stated), for which the inhibition is -1.5% (inactive). With `O=C(COC(=O)[C@@H]1CC(O)CN1S(=O)(=O)c1ccc2c(c1)OCCO2)Nc1ccccc1F` (some centres not stated), the inhibition is 1.86% (inactive). In the case of `O=C(c1ccc(Cl)nc1)N1CCN(C/C=C/c2ccccc2)CC1` it was 10.5% (inactive); in that of `O=C(CN1C(=O)NC2(CCc3ccccc32)C1=O)c1c[nH]c2ccccc12` (configuration not stated), -3.1% (inactive). `CN1CCN(C(c2cccc(Cl)c2)c2ccccc2Cl)CC1` (configuration not stated): the inhibition was 7.6% (inactive). Consider `CC1(C)C(=O)N(c2ccccc2)C1c1ccccc1O` (configuration not stated), for which the inhibition was 3.93% (inactive). In the case of `O=C(CCCCCNC(=O)c1ccccc1)N/N=C/c1ccc(F)cc1` it was 6.47% (inactive); in that of `O=C(CCCCCNC(=O)c1ccccc1)N/N=C/c1ccccc1O`, 3.53% (inactive); in that of `O=C(COc1ccccc1)NCC(=O)N/N=C/c1ccccc1`, 5.67% (inactive). Consider `Oc1ccc(C=NNC(=S)Nc2cccnc2)nc1`, for which the inhibition is 7.4% (inactive).

As for `Oc1ccc(/C=N/NC(=S)Nc2cccnc2)c(O)c1O`, the inhibition was -102% (inactive). Regarding `Cc1cccc(OCC(=O)NCC(=O)N/N=C/c2ccc(O)cc2O)c1`, the inhibition was 18.5% (inactive). Consider `FC(F)(F)c1cnc(COc2ccc(Cl)cc2Cl)c(Cl)c1`, for which the inhibition is 7.97% (inactive). As for `COc1ccccc1-c1cc(C(=O)NCc2ccco2)no1`, the inhibition was 11.6% (inactive).

For the compound `CCN(C[C@H]1N[C@@](C)(C(=O)OC)[C@H]2C(=O)N(C)C(=O)[C@@H]12)C(=O)Nc1ccc(C(F)(F)F)cc1`, the inhibition was 4.98% (inactive). On to `COCCn1c(SC(C(=O)Nc2cc(C)ccc2OC)c2ccccc2)nnc1-c1ccc(Cl)cc1` (configuration not stated), for which the inhibition was 8.02% (inactive). With `CC(C)COP(=O)(OCC(C)C)C(O)c1ccc2c(c1)OCO2` (configuration not stated), the inhibition is 2.18% (inactive).

In the case of `N#Cc1c(-c2ccccc2)ccn(Cc2ccc(Cl)cc2)c1=O`, the inhibition is 11.4% (inactive).

Regarding `COc1cc(CNC2CCCC2)cc(OC)c1`, the inhibition is 16.2% (inactive). `COc1cc(CNC2CCCCC2OC)cc(OC)c1OC` (configuration not stated): the inhibition is 21.8% (inactive). Regarding `Cc1ccc(C)c(N2CCN(C(=O)Cc3ccc(NC4=NC5CS(=O)(=O)CC5S4)cc3)CC2)c1` (configuration not stated), the inhibition is 15.3% (inactive).

As for `O=C(CNc1ccccc1)N/N=C/c1ccc2c(c1)OCO2`, the inhibition was 1.14% (inactive). As to `O=C(CNc1ccc2c(c1)OCO2)N/N=C\c1cn(Cc2ccccc2)c2ccccc12`, the inhibition was 9.72% (inactive). The result for `CCOC(=O)Cc1csc(SC(C)C(=O)NC2CCCCC2C)n1` (configuration not stated) reads 10.4% (inactive); that for `CC(=O)c1ccc(N2CCN(C(=O)c3noc4c3CSc3ccccc3-4)CC2)cc1`, 10.2% (inactive).

`c1ccc(CCn2nnnc2C(c2cccs2)N2CCOCC2)cc1` (configuration not stated): the inhibition was 6.38% (inactive).

As for `COc1ccc(N2CCN(C(c3ccccc3)c3nnnn3Cc3ccc(F)cc3)CC2)cc1` (configuration not stated), the inhibition is 19% (inactive). Regarding `c1ccc(Cn2nnnc2C(c2cccnc2)N2CCN(c3ccccc3)CC2)cc1` (configuration not stated), the inhibition was 2.89% (inactive).

Turning to `CCS(=O)(=O)NC(C)C(c1cccs1)N1CCN(c2ccc(F)cc2)CC1` (configuration not stated), the inhibition is 8.25% (inactive). In the case of `Fc1ccc(N2CCN(C(c3cccs3)c3nnnn3CCc3ccccc3)CC2)cc1` (configuration not stated) it was -2.42% (inactive); in that of `O=S(=O)(NCC(c1cccnc1)N1CCN(c2ccccc2)CC1)c1cccs1` (configuration not stated), 2.98% (inactive); in that of `COc1ccc(N2CCN(C(c3cccs3)C(C)NS(C)(=O)=O)CC2)cc1` (configuration not stated), 27.8% (inactive). Consider `O=S(=O)(NCC(c1cccnc1)N1CCN(c2ccc(F)cc2)CC1)c1cccs1` (configuration not stated), for which the inhibition is 5.99% (inactive). The result for `CC1CCCC(NC(=O)CN2C(=O)NC(C)(c3ccccc3)C2=O)C1C` (configuration not stated) reads 2.02% (inactive); that for `O=C(N/N=C/c1ccoc1)c1ccc([N+](=O)[O-])cc1`, 3.91% (inactive). For `COc1cccc2cc(C(=O)N3CC(C)OC(C)C3)c(=O)oc12` (configuration not stated), the inhibition is 5.05% (inactive). In the case of `COC(=O)c1ccc(COC(=O)c2ccccc2OC)cc1` it was -1.87% (inactive); in that of `COc1ccc(C(=O)NNC(=O)c2ccccc2[N+](=O)[O-])cc1Br`, 2.78% (inactive); in that of `COc1ccc([C@H]2CC(=O)C=C(c3cccc(F)c3OC)C2)cc1`, 9.17% (inactive). Turning to `Cc1ccc(C(=O)N2CCN(Cc3ccc4c(c3)OCO4)CC2)o1`, the inhibition is 3.03% (inactive). In the case of `O=C(c1cccc(F)c1)N1CCN(c2ccc([N+](=O)[O-])c(N3CCOCC3)c2)CC1`, the inhibition was 9.81% (inactive). For `CN1C(=O)CSC1=S`, the inhibition is 6.82% (inactive). Consider `O=c1[nH]nc(CNc2cccc(C(F)(F)F)c2)c2ccccc12`, for which the inhibition is 7.15% (inactive). For `COc1ccc(OC)c(C(c2c(C)[nH][nH]c2=O)c2c(C)[nH][nH]c2=O)c1`, the inhibition is 12.8% (inactive). As to `O=c1c(Cl)c(N2CCN(c3ccc(F)cc3)CC2)cnn1C12CC3CC(CC(C3)C1)C2`, the inhibition was -5.26% (inactive). In the case of `N#Cc1nnn2c1nc(N)c1c(F)cccc12`, the inhibition was 2.66% (inactive). Take `Cc1ccc(S(=O)(=O)N(CC(=O)N2CCOCC2)c2ccccc2F)cc1`: the inhibition was 2.11% (inactive).

On to `Oc1cccc(-c2nc3ccccc3s2)c1`, for which the inhibition was 8.24% (inactive). As to `Oc1ccc(-c2nc3ccccc3s2)cc1`, the inhibition was 15.1% (inactive). `COc1ccc(-c2nc3ccccc3s2)cc1NC(C)=O`: the inhibition is -7.89% (inactive). For the compound `COc1ccc(-c2nc3ccccc3s2)cc1O`, the inhibition was 11.7% (inactive). `Cc1ccc(OCC(=O)N(Cc2cccc(F)c2)C2CCS(=O)(=O)C2)cc1` (configuration not stated): the inhibition was 8.85% (inactive). For the compound `COc1ccc(C(=O)Sc2nncc3ccccc23)cc1`, the inhibition was -1.75% (inactive). With `O=C(Nc1ccccc1SC(=O)c1ccccc1)c1ccccc1`, the inhibition is 18.6% (inactive). The result for `CCc1nc2ccccc2c(C(=O)OCC(=O)N(C)Cc2ccccc2)c1C` reads 3.21% (inactive); that for `CCN(CC(=O)Nc1ccc(NC(C)=O)cc1)CC(=O)Nc1cc(C)on1`, 5.22% (inactive). On to `CCN(CC)CCNC(=O)c1ccc(NC(=O)c2ccc3c(c2)CCC3)cc1`, for which the inhibition was 3.69% (inactive). Consider `CCCCN(C)CCC(=O)Nc1ccc2c(c1)CCC2`, for which the inhibition is 6% (inactive). In the case of `CSCC(=O)Nc1cc(C)on1` it was -9.86% (inactive).

With `O=C(NCc1ccccn1)Nc1cccc(F)c1`, the inhibition was 7.66% (inactive). Take `C=CCN(CC=C)c1ncnc2[nH]ncc12`: the inhibition was 0.33% (inactive). Turning to `COc1cc(C)c(S(=O)(=O)Nc2ccccc2F)cc1C`, the inhibition is 0.77% (inactive).

As to `CCn1nc(C(=O)NCc2nnc3ccccn23)c2ccccc2c1=O`, the inhibition is 2.43% (inactive). On to `CCOC(=O)C1CN(S(=O)(=O)c2ccc(OC)cc2)c2cc(S(=O)(=O)CC)ccc2O1` (configuration not stated), for which the inhibition was -8.53% (inactive). As for `CC1=NN(C(N)=S)C(=O)C1N=Nc1ccc(Br)cc1` (configuration not stated), the inhibition is 12.4% (inactive).

Consider `CC1=NN(C(N)=S)C(=O)C1N=Nc1ccc(Cl)cc1` (configuration not stated), for which the inhibition was 13.3% (inactive). With `CCC(C)NC(=O)CS(=O)Cc1nc(-c2cccc(C)c2)oc1C` (configuration not stated), the inhibition is 2.8% (inactive). `CCn1cc(C(=O)N2CCN(c3ccccn3)CC2)c2cc(OC)c(OC)cc2c1=O`: the inhibition is -4.67% (inactive).

Turning to `CC1=C(C(N)=O)C(c2ccc(Cl)c(Cl)c2)n2ncnc2N1` (configuration not stated), the inhibition was 3.56% (inactive). Consider `Cn1c(N2CCOCC2)c(C=O)c2ccccc21`, for which the inhibition is 8.54% (inactive). Take `CN1CCN(c2c(/C=N/O)c3ccccc3n2C)CC1`: the inhibition was 28.5% (inactive). In the case of `O=C(Nc1ccc(C(=O)O)cc1)/C(=C\c1ccco1)NC(=O)c1ccc(Br)cc1` it was 18.2% (inactive); in that of `COc1ccc2c3c(cccc13)C(=O)N(O)C2=O`, 1.13% (inactive); in that of `COc1ccc2c3c(cccc13)OC2=O`, 5.25% (inactive). The result for `COc1ccc(CCNC(=O)c2nnc(Cc3c(F)cccc3Cl)o2)cc1OC` reads 3.35% (inactive). On to `O=C1OC(Cc2ccccc2)C(c2ccccc2)C1=O` (configuration not stated), for which the inhibition is 3.8% (inactive). In the case of `O=C1N[C@H](Cc2ccccc2)CO1` it was 3.86% (inactive).

In the case of `COc1ccc(Br)cc1C(=O)Nc1cccc(-c2nnc(-c3ccco3)o2)c1`, the inhibition is -5.03% (inactive). Regarding `COc1ccc(NC(=O)c2ccc(OC(F)F)cc2)cc1Cl`, the inhibition was -1.44% (inactive). `COc1ccc2c(/C=N/NS(=O)(=O)c3ccc(C)cc3)c[nH]c2c1`: the inhibition was 11.2% (inactive). With `O=C(O)c1ccc(S(=O)(=O)NN=Cc2c[nH]c3ccccc23)cc1`, the inhibition was 14.2% (inactive).

As to `O=C(O)c1cc(N/N=C/c2c[nH]c3ccccc23)ccc1Cl`, the inhibition is 23.8% (inactive). Take `COc1ccc(C(=O)N/N=C/c2c[nH]c3ccccc23)cc1`: the inhibition was 16.4% (inactive). `COc1ccc(S(=O)(=O)N2CCCCC2)cc1NC(=O)CCc1cc(OC)c(OC)c(OC)c1`: the inhibition is 2.57% (inactive).

Consider `O=C(COC(=O)Cc1c(Cl)cccc1Cl)Nc1ccccc1-c1ccccc1`, for which the inhibition is 1.56% (inactive).

As for `O=C(O)C1CC(c2ccccc2)=Nc2ccccc2S1` (configuration not stated), the inhibition is 6.83% (inactive). In the case of `CC1(C)CC(=O)C(Sc2ccccc2)=C(O)C1`, the inhibition was -4.47% (inactive).

With `CCOC(=O)Nc1ccc2c(c1)nc1n2CCN(CCOC)C1`, the inhibition was 8.24% (inactive). On to `NS(=O)(=O)c1ccc(NC(=O)CSc2nc3c(c(=O)[nH]2)CCCC3)cc1`, for which the inhibition is 6.37% (inactive). With `CCN(CC(=O)NCc1ccc(F)cc1)C(=O)CN1CCN(c2ccccc2OC)CC1`, the inhibition is 2.73% (inactive).

Consider `COc1ccc(CNC(=O)CN2CCN(c3ccc(F)cc3)CC2)cc1`, for which the inhibition was 6.2% (inactive). In the case of `CCOc1ccccc1NC(=O)Cn1cnc2c(cnn2-c2ccc(C)c(C)c2)c1=O` it was 9.09% (inactive); in that of `CC[C@@]1(C(=O)OC)N[C@H](CN(C)C(=O)c2ccc(F)cc2)[C@@H]2C(=O)N(Cc3ccccc3)C(=O)[C@@H]21`, 1.15% (inactive). As to `CC(C)Cc1nnc(NC(=O)CCC(=O)NCCc2ccc(Cl)cc2)s1`, the inhibition is 4.94% (inactive).

On to `C[C@]12CC[C@@H]3c4ccc(O)cc4CC[C@H]3[C@@H]1CCC2=O`, for which the inhibition is 9.39% (inactive). The result for `CC12CCC3c4ccc(O)cc4CCC3C1CCC2=O` (configuration not stated) reads 5.82% (inactive).

For orientation: inhibition means the relative decrease from the control value, in per cent.

(Values after PubChem BioAssay AID624330 (Southern Research Specialized Biocontainment Screening …, 2012).)
